Assay in all cases: DAPPL (digital affinity profiling via proximity ligation, sequencing); 10 mM Tris-HCl pH 7.5, 50 mM NaCl, 1 mM DTT, 4% glycerol, room temperature, 30 min; GST-TFs on glutathione beads, 16-mer random dsDNA library, 0.1% formaldehyde crosslink after washing; high values mean tight binding
In assay [1] the target is T1, FEV (Homo sapiens, UniProt Q99581 1-238).
T1 sequence: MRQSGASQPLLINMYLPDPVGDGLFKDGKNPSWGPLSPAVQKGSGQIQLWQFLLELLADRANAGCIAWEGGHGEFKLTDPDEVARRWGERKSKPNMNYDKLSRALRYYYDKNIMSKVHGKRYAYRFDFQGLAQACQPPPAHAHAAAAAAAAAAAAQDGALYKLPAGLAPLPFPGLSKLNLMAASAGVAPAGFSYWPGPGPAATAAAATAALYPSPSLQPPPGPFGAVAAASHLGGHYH
As to conditions: protein: recombinant; tags: N-terminal GST; dsDNA, one strand shown. The essentials:
(§1)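 Human transcription factors fused to GST were expressed in yeast, captured on glutathione beads, given DNA barcodes and pooled with a GST-only negative control. Pools were incubated with 200 nmole of a 16-mer random double-stranded DNA library in Tris/NaCl/DTT/glycerol buffer at room temperature for 30 min. They were then washed, crosslinked with 0.1% formaldehyde, proximity-ligated (BsaI/T4 ligase, 1 h, 37 °C), PCR-amplified and sequenced on an Illumina NextSeq500. Binding signal is each 6-mer's read frequency for a factor divided by its frequency for the GST control.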

The target of assay [2] is ETV5 (Homo sapiens, UniProt P41161 1-510). As to conditions: protein: recombinant; tags: N-terminal GST; dsDNA, one strand shown. The essentials:
as §1

The target of assay [3] is HSF1 (Homo sapiens, UniProt Q00613 1-529). Conditions: protein: recombinant; tags: N-terminal GST; chain copies: 3; dsDNA, one strand shown. The essentials: as §1
Chain of HSF1 (Q00613 whole entry): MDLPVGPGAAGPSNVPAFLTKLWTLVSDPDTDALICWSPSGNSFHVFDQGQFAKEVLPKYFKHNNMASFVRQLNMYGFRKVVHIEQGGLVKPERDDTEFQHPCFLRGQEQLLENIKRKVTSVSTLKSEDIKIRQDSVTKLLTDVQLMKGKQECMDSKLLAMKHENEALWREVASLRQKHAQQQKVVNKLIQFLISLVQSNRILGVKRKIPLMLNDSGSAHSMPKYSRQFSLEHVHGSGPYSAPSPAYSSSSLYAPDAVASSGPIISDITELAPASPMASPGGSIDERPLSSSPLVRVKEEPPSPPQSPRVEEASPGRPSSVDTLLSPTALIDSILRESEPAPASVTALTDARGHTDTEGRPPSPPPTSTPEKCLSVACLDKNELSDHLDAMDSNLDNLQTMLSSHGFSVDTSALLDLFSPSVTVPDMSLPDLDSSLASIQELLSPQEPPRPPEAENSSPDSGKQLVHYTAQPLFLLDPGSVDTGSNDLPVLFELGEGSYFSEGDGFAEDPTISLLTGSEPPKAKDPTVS
The target of assay [4] is T2, SPIC (Homo sapiens, UniProt Q8N5J4 1-248).
T2 sequence: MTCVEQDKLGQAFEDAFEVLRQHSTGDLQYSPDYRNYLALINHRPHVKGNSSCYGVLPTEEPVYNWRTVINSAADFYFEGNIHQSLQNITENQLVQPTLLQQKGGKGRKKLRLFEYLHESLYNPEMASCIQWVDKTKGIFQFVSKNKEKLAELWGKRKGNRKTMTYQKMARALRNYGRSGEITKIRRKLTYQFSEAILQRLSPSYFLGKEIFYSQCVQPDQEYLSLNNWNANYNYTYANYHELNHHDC
As to conditions: protein: recombinant; tags: N-terminal GST; dsDNA, one strand shown. The essentials:
as §1

The target in assay [5] is ELF4 (Homo sapiens, UniProt Q99607 1-663). As to conditions: protein: recombinant; tags: N-terminal GST; dsDNA, one strand shown. The method, boiled down: as §1
Chain of ELF4 (Q99607 whole entry): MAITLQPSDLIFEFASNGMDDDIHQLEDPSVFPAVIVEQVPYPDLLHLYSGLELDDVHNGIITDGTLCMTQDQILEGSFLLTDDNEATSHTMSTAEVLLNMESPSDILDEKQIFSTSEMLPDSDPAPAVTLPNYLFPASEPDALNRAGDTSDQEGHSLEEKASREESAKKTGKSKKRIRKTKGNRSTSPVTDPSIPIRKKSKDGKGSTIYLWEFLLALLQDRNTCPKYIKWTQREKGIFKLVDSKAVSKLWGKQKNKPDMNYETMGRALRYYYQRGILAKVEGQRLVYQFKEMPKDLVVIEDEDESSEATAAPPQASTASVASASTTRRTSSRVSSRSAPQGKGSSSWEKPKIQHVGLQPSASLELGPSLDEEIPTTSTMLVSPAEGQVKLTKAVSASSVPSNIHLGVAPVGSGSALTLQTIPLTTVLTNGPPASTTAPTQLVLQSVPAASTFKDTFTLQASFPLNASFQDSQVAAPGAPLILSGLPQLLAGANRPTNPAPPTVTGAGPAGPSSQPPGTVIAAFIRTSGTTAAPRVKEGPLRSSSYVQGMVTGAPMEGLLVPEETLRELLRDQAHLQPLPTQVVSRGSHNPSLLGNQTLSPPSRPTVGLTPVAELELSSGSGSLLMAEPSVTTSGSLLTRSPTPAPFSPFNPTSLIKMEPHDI
The target of assay [6] is T3, ELK4 (Homo sapiens, UniProt P28324-2 1-405).
T3 sequence: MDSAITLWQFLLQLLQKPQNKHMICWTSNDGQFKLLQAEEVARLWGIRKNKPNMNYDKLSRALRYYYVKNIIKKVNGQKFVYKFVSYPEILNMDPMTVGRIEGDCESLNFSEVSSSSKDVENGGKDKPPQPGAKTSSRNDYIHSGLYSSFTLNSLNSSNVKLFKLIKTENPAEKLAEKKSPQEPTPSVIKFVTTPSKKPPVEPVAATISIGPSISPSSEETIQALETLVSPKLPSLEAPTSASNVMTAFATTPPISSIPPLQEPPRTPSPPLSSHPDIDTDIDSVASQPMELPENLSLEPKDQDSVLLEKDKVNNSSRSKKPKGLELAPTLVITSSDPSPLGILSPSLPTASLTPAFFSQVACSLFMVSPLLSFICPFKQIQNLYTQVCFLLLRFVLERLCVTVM
Conditions: protein: recombinant; tags: N-terminal GST; dsDNA, one strand shown. The method, boiled down: as §1

Assay [7] deals with T4, ETV2 (Homo sapiens, UniProt O00321 1-342).
T4 sequence: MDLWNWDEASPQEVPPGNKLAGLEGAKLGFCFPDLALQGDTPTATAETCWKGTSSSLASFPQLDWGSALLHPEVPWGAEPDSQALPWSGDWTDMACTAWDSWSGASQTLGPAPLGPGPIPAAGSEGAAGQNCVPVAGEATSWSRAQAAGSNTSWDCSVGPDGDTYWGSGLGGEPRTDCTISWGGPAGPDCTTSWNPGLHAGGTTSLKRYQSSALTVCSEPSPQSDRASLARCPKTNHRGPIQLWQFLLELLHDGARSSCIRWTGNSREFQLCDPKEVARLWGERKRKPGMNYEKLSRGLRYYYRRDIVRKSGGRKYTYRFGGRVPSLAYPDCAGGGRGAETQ
As to conditions: protein: recombinant; tags: N-terminal GST; dsDNA, one strand shown. The method, boiled down:
as §1

Assay [8] addresses T5, ELF3 (Homo sapiens, UniProt P78545 1-371).
T5 sequence: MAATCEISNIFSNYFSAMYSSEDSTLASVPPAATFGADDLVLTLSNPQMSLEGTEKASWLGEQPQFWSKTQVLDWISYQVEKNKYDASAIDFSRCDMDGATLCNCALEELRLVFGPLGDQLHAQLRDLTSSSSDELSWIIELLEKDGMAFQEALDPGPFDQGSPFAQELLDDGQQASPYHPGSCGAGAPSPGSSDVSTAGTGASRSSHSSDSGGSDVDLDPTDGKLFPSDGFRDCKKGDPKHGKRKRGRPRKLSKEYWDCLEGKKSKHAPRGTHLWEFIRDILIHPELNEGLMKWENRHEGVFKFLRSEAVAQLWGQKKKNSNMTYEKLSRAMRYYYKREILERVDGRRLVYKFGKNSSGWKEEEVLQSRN
Conditions: protein: recombinant; tags: N-terminal GST; dsDNA, one strand shown. The essentials:
as §1

Assay [9] addresses CRX (Homo sapiens, UniProt O43186 1-299). As to conditions: protein: recombinant; tags: N-terminal GST; dsDNA, one strand shown. The essentials:
as §1

Assay [10] addresses ETV1 (Homo sapiens, UniProt P50549 1-477). Conditions: protein: recombinant; tags: N-terminal GST; dsDNA, one strand shown. The method, boiled down:
as §1

Chain of ETV5 (P41161 whole entry): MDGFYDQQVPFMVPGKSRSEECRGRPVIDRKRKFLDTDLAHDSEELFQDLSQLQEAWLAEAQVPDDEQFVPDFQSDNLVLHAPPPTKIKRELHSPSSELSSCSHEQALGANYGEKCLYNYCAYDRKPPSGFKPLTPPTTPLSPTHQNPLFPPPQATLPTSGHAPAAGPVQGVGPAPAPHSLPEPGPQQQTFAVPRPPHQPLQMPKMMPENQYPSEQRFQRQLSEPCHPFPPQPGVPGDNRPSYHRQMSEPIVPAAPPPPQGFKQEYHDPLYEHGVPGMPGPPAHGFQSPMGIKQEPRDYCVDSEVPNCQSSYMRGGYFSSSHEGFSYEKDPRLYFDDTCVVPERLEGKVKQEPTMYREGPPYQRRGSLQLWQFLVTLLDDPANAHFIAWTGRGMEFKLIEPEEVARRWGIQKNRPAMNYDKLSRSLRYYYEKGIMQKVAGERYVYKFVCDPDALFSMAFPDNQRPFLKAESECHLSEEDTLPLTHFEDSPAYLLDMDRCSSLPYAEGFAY
Chain of CRX (O43186 whole entry): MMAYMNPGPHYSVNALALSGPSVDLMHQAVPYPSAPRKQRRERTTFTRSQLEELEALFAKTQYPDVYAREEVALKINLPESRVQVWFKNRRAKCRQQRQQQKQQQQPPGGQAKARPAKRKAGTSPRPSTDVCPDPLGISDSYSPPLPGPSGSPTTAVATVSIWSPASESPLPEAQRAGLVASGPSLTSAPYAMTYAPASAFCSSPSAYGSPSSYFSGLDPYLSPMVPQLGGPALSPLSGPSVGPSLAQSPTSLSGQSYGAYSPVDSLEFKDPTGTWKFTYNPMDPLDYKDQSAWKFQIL
Chain of ETV1 (P50549 whole entry): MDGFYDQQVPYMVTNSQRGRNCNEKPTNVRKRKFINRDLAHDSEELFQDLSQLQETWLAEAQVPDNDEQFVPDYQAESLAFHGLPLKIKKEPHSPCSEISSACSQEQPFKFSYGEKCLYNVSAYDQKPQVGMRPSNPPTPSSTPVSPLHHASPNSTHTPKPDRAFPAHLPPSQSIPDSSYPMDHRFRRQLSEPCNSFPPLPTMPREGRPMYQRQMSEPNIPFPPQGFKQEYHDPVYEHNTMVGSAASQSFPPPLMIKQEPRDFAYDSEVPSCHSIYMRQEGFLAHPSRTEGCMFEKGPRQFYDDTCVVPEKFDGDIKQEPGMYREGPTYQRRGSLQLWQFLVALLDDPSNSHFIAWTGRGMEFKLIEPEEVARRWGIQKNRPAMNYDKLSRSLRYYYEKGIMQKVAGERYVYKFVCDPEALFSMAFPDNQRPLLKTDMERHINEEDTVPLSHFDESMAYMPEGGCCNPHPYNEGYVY

TTCTTC: the binding signal in assay [1] was 1.66 fold enrichment (6-mer frequency, TF over GST control); in [2] it was 1.87 fold enrichment (6-mer frequency, TF over GST control); in assay [3], 2.07 fold enrichment (6-mer frequency, TF over GST control); in assay [4], 1.74 fold enrichment (6-mer frequency, TF over GST control); in assay [5] it was 1.81 fold enrichment (6-mer frequency, TF over GST control); in assay [6], 1.69 fold enrichment (6-mer frequency, TF over GST control). The binding signal is 1.83 fold enrichment (6-mer frequency, TF over GST control) in assay [7]; 1.74 fold enrichment (6-mer frequency, TF over GST control) in [8]; 1.44 fold enrichment (6-mer frequency, TF over GST control) in [9]; 1.9 fold enrichment (6-mer frequency, TF over GST control) in assay [10].

ACTTTT: the binding signal in assay [1] was 1.25 fold enrichment (6-mer frequency, TF over GST control); in assay [2], 1.27 fold enrichment (6-mer frequency, TF over GST control); in assay [3] it was 1.25 fold enrichment (6-mer frequency, TF over GST control); in assay [4], 1.35 fold enrichment (6-mer frequency, TF over GST control); in assay [5] it was 1.32 fold enrichment (6-mer frequency, TF over GST control); in [6], 1.25 fold enrichment (6-mer frequency, TF over GST control). The binding signal in [7] is 1.25 fold enrichment (6-mer frequency, TF over GST control); in assay [8], 1.45 fold enrichment (6-mer frequency, TF over GST control); in [9], 1.25 fold enrichment (6-mer frequency, TF over GST control); in [10], 1.32 fold enrichment (6-mer frequency, TF over GST control).

For TCTAAA, the binding signal in assay [1] is 1.15 fold enrichment (6-mer frequency, TF over GST control); in [2] it was 1.15 fold enrichment (6-mer frequency, TF over GST control); in assay [3], 1.46 fold enrichment (6-mer frequency, TF over GST control); in assay [4], 1.46 fold enrichment (6-mer frequency, TF over GST control); in assay [5], 1.27 fold enrichment (6-mer frequency, TF over GST control); in assay [6], 1.3 fold enrichment (6-mer frequency, TF over GST control). In addition, the binding signal was 1.27 fold enrichment (6-mer frequency, TF over GST control) in assay [7]; 1.14 fold enrichment (6-mer frequency, TF over GST control) in assay [8]; 1.6 fold enrichment (6-mer frequency, TF over GST control) in assay [9]; 1.16 fold enrichment (6-mer frequency, TF over GST control) in assay [10].

On to TATCGT, for which the binding signal in assay [1] is 1.05 fold enrichment (6-mer frequency, TF over GST control); in [2], 1.12 fold enrichment (6-mer frequency, TF over GST control); in assay [3], 1.17 fold enrichment (6-mer frequency, TF over GST control); in assay [4], 1.09 fold enrichment (6-mer frequency, TF over GST control); in assay [5], 1.07 fold enrichment (6-mer frequency, TF over GST control); in assay [6], 1.13 fold enrichment (6-mer frequency, TF over GST control). In addition, the binding signal in assay [7] is 1.16 fold enrichment (6-mer frequency, TF over GST control); in assay [8] it was 1.15 fold enrichment (6-mer frequency, TF over GST control); in assay [9], 1.28 fold enrichment (6-mer frequency, TF over GST control); in assay [10] it was 1.21 fold enrichment (6-mer frequency, TF over GST control).

Consider TCTCGT, for which the binding signal in [1] is 1.21 fold enrichment (6-mer frequency, TF over GST control); in assay [2], 1.1 fold enrichment (6-mer frequency, TF over GST control); in assay [3], 2.01 fold enrichment (6-mer frequency, TF over GST control); in assay [4], 1.31 fold enrichment (6-mer frequency, TF over GST control); in assay [5], 1.24 fold enrichment (6-mer frequency, TF over GST control); in assay [6], 1.3 fold enrichment (6-mer frequency, TF over GST control). Further, the binding signal in assay [7] is 1.27 fold enrichment (6-mer frequency, TF over GST control); in [8], 1.65 fold enrichment (6-mer frequency, TF over GST control); in [9], 1.35 fold enrichment (6-mer frequency, TF over GST control); in assay [10], 1.27 fold enrichment (6-mer frequency, TF over GST control).

As for AAGTTC, the binding signal in [1] was 1.29 fold enrichment (6-mer frequency, TF over GST control); in assay [2] it was 1.47 fold enrichment (6-mer frequency, TF over GST control); in [3], 1.94 fold enrichment (6-mer frequency, TF over GST control); in [4] it was 1.54 fold enrichment (6-mer frequency, TF over GST control); in [5] it was 1.35 fold enrichment (6-mer frequency, TF over GST control); in assay [6], 1.41 fold enrichment (6-mer frequency, TF over GST control). Besides, the binding signal in assay [7] was 1.22 fold enrichment (6-mer frequency, TF over GST control); in assay [8], 1.47 fold enrichment (6-mer frequency, TF over GST control); in assay [9], 1.22 fold enrichment (6-mer frequency, TF over GST control); in assay [10], 1.34 fold enrichment (6-mer frequency, TF over GST control).

With TACTAC, the binding signal in [1] is 1.35 fold enrichment (6-mer frequency, TF over GST control); in assay [2] it was 1.33 fold enrichment (6-mer frequency, TF over GST control); in assay [3], 1.17 fold enrichment (6-mer frequency, TF over GST control); in assay [4], 1.26 fold enrichment (6-mer frequency, TF over GST control); in assay [5], 1.36 fold enrichment (6-mer frequency, TF over GST control); in assay [6], 1.19 fold enrichment (6-mer frequency, TF over GST control). Besides, the binding signal in assay [7] was 1.38 fold enrichment (6-mer frequency, TF over GST control); in assay [8] it was 1.08 fold enrichment (6-mer frequency, TF over GST control); in [9] it was 1.13 fold enrichment (6-mer frequency, TF over GST control); in [10], 1.24 fold enrichment (6-mer frequency, TF over GST control).

TCCTTC: the binding signal in [1] is 2.2 fold enrichment (6-mer frequency, TF over GST control); in assay [2], 2.1 fold enrichment (6-mer frequency, TF over GST control); in assay [3], 2.13 fold enrichment (6-mer frequency, TF over GST control); in assay [4] it was 2.26 fold enrichment (6-mer frequency, TF over GST control); in assay [5], 2.08 fold enrichment (6-mer frequency, TF over GST control); in [6] it was 2.04 fold enrichment (6-mer frequency, TF over GST control). Further, the binding signal in [7] was 2.47 fold enrichment (6-mer frequency, TF over GST control); in [8], 1.85 fold enrichment (6-mer frequency, TF over GST control); in [9] it was 1.72 fold enrichment (6-mer frequency, TF over GST control); in assay [10], 2.05 fold enrichment (6-mer frequency, TF over GST control).

Values taken from PMC7862700, “An all-to-all approach to the identification of sequence-specific readers for epigenetic DNA modifications on cytosine”.
